Data published in the supplement of paper PMC10338343.
± gives the standard deviation.

System: MILI (PIWIL2) piRISC loaded with L1MC piRNA (26 nt)
Test: pre-steady-state target cleavage rate (min^-1); guide: L1MC piRNA 5'p-UAACUAAAUACUAUGCAAGCUGUAGG; MIWI and MILI are mouse PIWI proteins and EfPiwi is from a freshwater sponge; tags in brackets are library labels; higher = faster piRNA-guided slicing of the target
Settings: auxiliary factor: 500 nM mouse GTSF1
Procedure, shortened: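 In HEPES–potassium acetate buffer at 33 °C, […] transcribed, DNA-blocked target RNA library was mixed with 1 nM active affinity-purified piRISC carrying one synthetic guide, with or without 500 nM GTSF1 partner protein, for 0–8 or 0–960 min. Uncleaved targets were sequenced and normalised to depth and to weakly complementary targets; three trials were pooled and k3 was capped at 0.0001 min^-1. The pre-steady-state cleavage rate followed from a burst-and-steady-state fit.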
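Also: 1 nM active piRISC with 0.1 nM target library at 33 °C single turnover.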

**Q.** How did the “pre-steady-state target cleavage rate” value turn out when UCCUGGAACAGCUUGCUAAGUAUUUAGUAA was run?
**A.** 0.0296 ± 0.01

**Q.** How did the “pre-steady-state target cleavage rate” value turn out when UCCUGGAUGUCCUUGCUUAGUAUUUAGUAA was run?
**A.** 0.0426 ± 0.013

**Q.** For UCCUGGAACAGGUUGCAUAGUAUUUUCAAA, which “pre-steady-state target cleavage rate” value is on record?
**A.** 0.0435 ± 0.012

**Q.** For UCCUCCUACAGCUUGCAUUCUAUUUACAAA, which “pre-steady-state target cleavage rate” value is on record?
**A.** 0.0257 ± 0.0099

**Q.** How did the “pre-steady-state target cleavage rate” value turn out when UCCUGGAACAGCUUGCAUAGUAAUUUCAAA was run?
**A.** 0.0786 ± 0.026

**Q.** For UCCUGGAUGUCCUUGCUUAGUAUUAAGUUA, which “pre-steady-state target cleavage rate” value is on record?
**A.** 0.0115 ± 0.0047

**Q.** For UCCUCCUACAGCUUGCUAUGUAUUUAGUAA, which “pre-steady-state target cleavage rate” value is on record?
**A.** 0.021 ± 0.0069

**Q.** UCCUGGUACAGCUAGCAUAGAAUUUAGUUA was tested. Which “pre-steady-state target cleavage rate” value did it give?
**A.** 0.313 ± 0.084

**Q.** How did the “pre-steady-state target cleavage rate” value turn out when UCCUGGAACAGCUUGCAUACUAUUUUCAAA was run?
**A.** 0.0161 ± 0.0061

**Q.** For UCCUGGAUGUCGAUGCUUAGUAUAUAGUUA, which “pre-steady-state target cleavage rate” value is on record?
**A.** 0.0304 ± 0.0073

**Q.** With UCCUGGAUGUGCUUGGAUAGUAUUUAGUAA as the sequence, how does the “pre-steady-state target cleavage rate” value read?
**A.** 0.117 ± 0.021

**Q.** For UCCUGGAUGUGCUUGGAUAGAAUUUAGUUA, which “pre-steady-state target cleavage rate” value is on record?
**A.** 0.00729 ± 0.0047

**Q.** How did the “pre-steady-state target cleavage rate” value turn out when “UCCUGGAUGUCGAACCAUAGUAUUAUCAAA [g7:g15:cont:t1A]” was run?
**A.** < 0.0001

**Q.** For UCCUGGAUGAGCUUGCAUAGUAAUUUGUUA, which “pre-steady-state target cleavage rate” value is on record?
**A.** 0.0508 ± 0.018

**Q.** How did the “pre-steady-state target cleavage rate” value turn out when UCCUGGAUCAGCUUGCAUAGAAUUUUGUUA was run?
**A.** 0.038 ± 0.012

**Q.** How did the “pre-steady-state target cleavage rate” value turn out when UCCUGGAUCAGCUUGGAUAGAAUUUAGUUA was run?
**A.** 0.0242 ± 0.0065

**Q.** Which “pre-steady-state target cleavage rate” value does the source give for UCCUGGAACAGCAUGCAUAGUAUUUAGAUA here?
**A.** 0.188 ± 0.022

**Q.** UCCUGGAUGUCGAACCAUAGUAUUUGAGUUA was tested. Which “pre-steady-state target cleavage rate” value did it give?
**A.** < 0.0001

**Q.** Which “pre-steady-state target cleavage rate” value does the source give for UCCUGGAACAGCUUGCUAAGUAUUUACAAA here?
**A.** 0.0164 ± 0.0066

**Q.** How did the “pre-steady-state target cleavage rate” value turn out when UCCUGGAUGAGCUUGCAUAGUAUUUAGGUA was run?
**A.** 0.166 ± 0.04

**Q.** How did the “pre-steady-state target cleavage rate” value turn out when UCCUGGAUGACCUUGCAUAGUAUUUAGUAA was run?
**A.** 0.152 ± 0.019

**Q.** How did the “pre-steady-state target cleavage rate” value turn out when UCCUGGAUGAGCUUGCAUAGUAUUAAGUAA was run?
**A.** 0.0732 ± 0.021

**Q.** For UCCUGGAUCAGCAAGCAUAGUAUUUUCAAA, which “pre-steady-state target cleavage rate” value is on record?
**A.** 0.024 ± 0.0074

**Q.** UCCUGGAUGUGCUUGCAUAGUUUUUUGUUA was tested. Which “pre-steady-state target cleavage rate” value did it give?
**A.** 0.0102 ± 0.0056

**Q.** For UCCUGGAUGUCCUUGACAUAGUAUUUAGUUA, which “pre-steady-state target cleavage rate” value is on record?
**A.** 0.0214 ± 0.0096

**Q.** Which “pre-steady-state target cleavage rate” value does the source give for UCCUGGAUGAGCUUGCAUACUAUUAAGUUA here?
**A.** 0.00607 ± 0.0038

**Q.** Which “pre-steady-state target cleavage rate” value does the source give for UCCUGGAUGAGCUUGCAUAGUAUAAUGAAA here?
**A.** 0.00735 ± 0.0041

**Q.** With UCCUGGAUCAGCUUCCAUAGUUUUUAGUUA as the sequence, how does the “pre-steady-state target cleavage rate” value read?
**A.** 0.0089 ± 0.0041

**Q.** With UCCUGGAUGUCGAAGCAUAGUAUUGUAGUUA as the sequence, how does the “pre-steady-state target cleavage rate” value read?
**A.** 0.00801 ± 0.0041

**Q.** For UCCUCCUACAGCUUGCAUUCUAUUUAGUUA, which “pre-steady-state target cleavage rate” value is on record?
**A.** 0.0458 ± 0.0096

Same assay, conditions: auxiliary factor: none (no GTSF1)

**Q.** UCCUGGAUGUGCUUGCAUACUUUUUAGUUA was tested. Which “pre-steady-state target cleavage rate” value did it give?
**A.** 0.0037 ± 0.0027

**Q.** With UCCUGGAUGUCGAACGAAAGUAUUUAGUAA as the sequence, how does the “pre-steady-state target cleavage rate” value read?
**A.** < 0.0001

**Q.** How did the “pre-steady-state target cleavage rate” value turn out when UCCUGGAUGUCGAACGUAUGUAUUUAGUA was run?
**A.** < 0.0001

**Q.** How did the “pre-steady-state target cleavage rate” value turn out when UCCUGGAUGUCGAUGCAUUGUAAUUAGUUA was run?
**A.** < 0.0001

**Q.** How did the “pre-steady-state target cleavage rate” value turn out when UCCUGGAUGUCGAACGAUAGUUUUAAGUUA was run?
**A.** < 0.0001

**Q.** Which “pre-steady-state target cleavage rate” value does the source give for UCCUGGAUGUCGUUCCAAAGUAUUUAGUUA here?
**A.** < 0.0001

**Q.** How did the “pre-steady-state target cleavage rate” value turn out when “UCCUGGAUGUCGAUGCAUAGAUAAAUCAAA [g11:g17:cont:t1A]” was run?
**A.** < 0.0001

**Q.** UCCUGGAUCAGCUACGAUAGUAUUUUCAAA was tested. Which “pre-steady-state target cleavage rate” value did it give?
**A.** < 0.0001

**Q.** How did the “pre-steady-state target cleavage rate” value turn out when UCCUGGAUGUCGAACCAUAGUAUUUUGUAA was run?
**A.** < 0.0001
